Consider twelve targets from the supplement of paper PMC10849652.

Of roughly 8,800 targets only a part is listed; those with a hit were picked by preference. About 0.5% of all pairs of compound and target were hits. A number with no mark means an inactive call.

Common to all, as to assay: log2 fold change, soluble protein after heating vs DMSO (PISA); higher = thermal stabilisation; K562 lysate, 10 uM; active = over 0.2 and 3.5 SD of the protein, either way, in both replicates (recomputed)
Compound in one assay: Cc1cn(-c2cc(NC(=O)c3ccc(C)c(Nc4nccc(-c5cccnc5)n4)c3)cc(C(F)(F)F)c2)cn1 [nilotinib]
The essentials:
(§1)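 Log-two fold change in thermal stability relative to solvent controls is reported from duplicates. For each sample, crude K562 extract from dounce-homogenised pellets in PBS pH 7.4 with 1 mM MgCl2, at 1 mg/mL protein, was treated with 10 μM compound for 30 min. Aliquots heated for 3 min across 48°C-58°C were pooled, brought to 0.5% NP-40 at 4°C and cleared at 21,000xg for 90 min. The supernatant was quantified by TMTpro 16plex LC-MS/MS with channel sums equalised.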

Compound in assay [1]: Cc1nc(Nc2n[nH]c3c2CN(C(=O)N[C@H](CN(C)C)c2ccccc2)C3(C)C)c2sccc2n1
The essentials:
as §1

Compound in assay [2]: Cc1ncc(-c2ccnc(Nc3ccc(S(C)(=O)=O)cc3)n2)n1C(C)C
In a few lines: as §1

Compound in a further assay: Cn1cncc1[C@@](N)(c1ccc(Cl)cc1)c1ccc2c(c1)c(-c1cccc(Cl)c1)cc(=O)n2C [tipifarnib]
The essentials:
as §1

Compound in assay [3]: NC1(c2ccc(-c3nc4ccn5c(=O)[nH]nc5c4cc3-c3ccccc3)cc2)CCC1
The essentials: as §1

Compound in a further assay: O=C(CCCCCCC(=O)Nc1ccccc1)NO [vorinostat]
The essentials:
as §1

Compound in another assay: O=C(O)c1ccc2c(c1)nc(Nc1cccc(Cl)c1)c1ccncc12 [silmitasertib]
In a few lines: as §1

Compound in the next assay: Cc1nc(Nc2ncc(C(=O)Nc3c(C)cccc3Cl)s2)cc(N2CCN(CCO)CC2)n1 [dasatinib]
In a few lines:
as §1

Compound in assay [4]: Cn1cc(-c2ccc3c(c2)CCN3C(=O)Cc2cccc(C(F)(F)F)c2)c2c(N)ncnc21
The essentials: as §1

Compound in the next assay: Cn1cc(CNCC2CCN(c3ncc(C(=O)NO)cn3)CC2)c2ccccc21 [quisinostat]
The essentials:
as §1

Compound in assay [5]: NC(=O)Nc1cc(-c2cccc(F)c2)sc1C(=O)N[C@H]1CCCNC1
In a few lines: as §1

Compound in assay [6]: NC(=O)c1cnc(N[C@@H]2CCCC[C@@H]2N)nc1Nc1cccc(-n2nccn2)c1
In a few lines: as §1

Compound in assay [7]: NCC(=O)Nc1ccc(-n2nc(C(F)(F)F)cc2-c2ccc3c(ccc4ccccc43)c2)cc1
The essentials: as §1

Compound in assay [8]: O=C1NC(=O)C(c2cnc3ccccn23)=C1c1cn2c3c(cc(F)cc13)CN(C(=O)N1CCCCC1)CC2
The essentials: as §1

Compound in a further assay: c1cn2cc(-c3ccc4cn[nH]c4c3)nc(Nc3ccc(N4CCOCC4)cc3)c2n1 [entospletinib]
The essentials: as §1

Chain of UniProt A7E2V4 (A7E2V4 whole entry, looked up): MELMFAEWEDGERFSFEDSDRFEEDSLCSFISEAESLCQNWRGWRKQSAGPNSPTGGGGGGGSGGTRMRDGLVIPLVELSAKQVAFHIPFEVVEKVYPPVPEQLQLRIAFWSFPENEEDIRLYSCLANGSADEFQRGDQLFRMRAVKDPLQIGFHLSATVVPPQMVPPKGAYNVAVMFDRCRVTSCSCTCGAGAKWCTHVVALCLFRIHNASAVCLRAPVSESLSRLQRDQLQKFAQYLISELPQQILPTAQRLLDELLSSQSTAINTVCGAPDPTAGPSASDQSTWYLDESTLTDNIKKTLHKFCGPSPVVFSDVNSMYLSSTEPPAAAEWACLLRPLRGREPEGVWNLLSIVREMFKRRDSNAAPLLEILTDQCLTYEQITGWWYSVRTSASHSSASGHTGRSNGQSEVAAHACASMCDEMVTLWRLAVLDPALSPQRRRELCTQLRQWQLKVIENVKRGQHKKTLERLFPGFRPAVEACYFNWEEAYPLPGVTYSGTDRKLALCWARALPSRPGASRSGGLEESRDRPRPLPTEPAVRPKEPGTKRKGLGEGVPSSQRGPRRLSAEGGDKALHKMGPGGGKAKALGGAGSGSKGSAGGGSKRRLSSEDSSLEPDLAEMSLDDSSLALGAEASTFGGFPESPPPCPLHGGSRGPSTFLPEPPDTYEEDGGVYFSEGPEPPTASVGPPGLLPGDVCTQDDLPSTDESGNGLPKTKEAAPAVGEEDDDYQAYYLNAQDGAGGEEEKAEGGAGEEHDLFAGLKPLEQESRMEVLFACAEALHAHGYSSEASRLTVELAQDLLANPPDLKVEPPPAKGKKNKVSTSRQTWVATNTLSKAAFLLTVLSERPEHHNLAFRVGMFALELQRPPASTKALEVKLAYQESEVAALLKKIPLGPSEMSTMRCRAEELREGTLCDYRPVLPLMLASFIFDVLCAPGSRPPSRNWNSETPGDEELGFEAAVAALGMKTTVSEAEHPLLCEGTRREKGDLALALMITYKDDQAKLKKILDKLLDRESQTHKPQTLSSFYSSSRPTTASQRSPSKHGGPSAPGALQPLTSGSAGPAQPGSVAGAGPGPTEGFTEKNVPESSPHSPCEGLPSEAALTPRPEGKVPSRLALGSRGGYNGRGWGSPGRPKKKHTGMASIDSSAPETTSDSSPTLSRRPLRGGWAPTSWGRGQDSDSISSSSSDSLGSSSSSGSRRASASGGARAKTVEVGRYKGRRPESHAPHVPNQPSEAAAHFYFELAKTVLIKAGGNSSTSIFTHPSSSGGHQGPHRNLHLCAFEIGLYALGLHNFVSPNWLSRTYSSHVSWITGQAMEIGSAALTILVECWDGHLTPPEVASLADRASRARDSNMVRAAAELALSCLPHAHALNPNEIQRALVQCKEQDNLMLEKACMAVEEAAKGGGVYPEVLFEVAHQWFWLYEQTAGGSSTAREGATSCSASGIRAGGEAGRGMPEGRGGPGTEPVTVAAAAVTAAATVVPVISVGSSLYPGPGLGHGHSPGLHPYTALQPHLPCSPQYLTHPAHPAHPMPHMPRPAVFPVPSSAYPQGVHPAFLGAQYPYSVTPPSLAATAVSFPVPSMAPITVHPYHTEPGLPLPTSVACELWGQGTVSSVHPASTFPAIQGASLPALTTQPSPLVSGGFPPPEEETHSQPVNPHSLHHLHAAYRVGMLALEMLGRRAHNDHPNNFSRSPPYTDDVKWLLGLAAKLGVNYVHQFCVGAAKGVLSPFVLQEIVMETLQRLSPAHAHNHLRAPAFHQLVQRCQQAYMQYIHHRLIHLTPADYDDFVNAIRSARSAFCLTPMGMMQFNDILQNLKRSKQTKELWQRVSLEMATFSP
Chain of UniProt P40818 (P40818 whole entry, looked up): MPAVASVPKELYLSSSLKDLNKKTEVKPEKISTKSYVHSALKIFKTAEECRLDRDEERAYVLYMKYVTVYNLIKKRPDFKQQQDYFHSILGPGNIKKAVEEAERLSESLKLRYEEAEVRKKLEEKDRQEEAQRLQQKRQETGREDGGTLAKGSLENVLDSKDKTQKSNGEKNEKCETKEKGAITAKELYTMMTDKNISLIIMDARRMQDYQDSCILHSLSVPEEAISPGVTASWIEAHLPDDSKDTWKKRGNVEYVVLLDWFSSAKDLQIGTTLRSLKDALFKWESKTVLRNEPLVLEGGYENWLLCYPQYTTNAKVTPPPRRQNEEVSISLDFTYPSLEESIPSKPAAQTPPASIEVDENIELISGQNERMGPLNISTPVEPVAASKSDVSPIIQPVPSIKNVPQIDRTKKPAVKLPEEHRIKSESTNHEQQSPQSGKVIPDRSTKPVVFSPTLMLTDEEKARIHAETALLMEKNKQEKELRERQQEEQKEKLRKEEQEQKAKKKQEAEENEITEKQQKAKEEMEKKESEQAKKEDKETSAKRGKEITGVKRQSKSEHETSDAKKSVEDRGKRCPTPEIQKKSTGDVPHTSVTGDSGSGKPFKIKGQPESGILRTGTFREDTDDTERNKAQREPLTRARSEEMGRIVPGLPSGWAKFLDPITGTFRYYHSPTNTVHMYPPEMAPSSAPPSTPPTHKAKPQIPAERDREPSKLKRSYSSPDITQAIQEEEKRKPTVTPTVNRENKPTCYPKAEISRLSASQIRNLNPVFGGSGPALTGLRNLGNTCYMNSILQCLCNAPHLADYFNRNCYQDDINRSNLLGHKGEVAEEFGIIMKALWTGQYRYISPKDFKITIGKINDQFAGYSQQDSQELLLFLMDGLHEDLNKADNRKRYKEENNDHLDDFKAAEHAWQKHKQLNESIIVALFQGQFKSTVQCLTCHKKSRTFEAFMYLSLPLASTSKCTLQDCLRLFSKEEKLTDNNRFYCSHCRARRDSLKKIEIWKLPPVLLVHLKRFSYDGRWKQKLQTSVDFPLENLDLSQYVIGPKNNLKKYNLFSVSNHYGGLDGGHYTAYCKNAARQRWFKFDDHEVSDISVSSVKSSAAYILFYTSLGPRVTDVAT
Chain of UniProt Q6EMK4 (Q6EMK4 whole entry, looked up): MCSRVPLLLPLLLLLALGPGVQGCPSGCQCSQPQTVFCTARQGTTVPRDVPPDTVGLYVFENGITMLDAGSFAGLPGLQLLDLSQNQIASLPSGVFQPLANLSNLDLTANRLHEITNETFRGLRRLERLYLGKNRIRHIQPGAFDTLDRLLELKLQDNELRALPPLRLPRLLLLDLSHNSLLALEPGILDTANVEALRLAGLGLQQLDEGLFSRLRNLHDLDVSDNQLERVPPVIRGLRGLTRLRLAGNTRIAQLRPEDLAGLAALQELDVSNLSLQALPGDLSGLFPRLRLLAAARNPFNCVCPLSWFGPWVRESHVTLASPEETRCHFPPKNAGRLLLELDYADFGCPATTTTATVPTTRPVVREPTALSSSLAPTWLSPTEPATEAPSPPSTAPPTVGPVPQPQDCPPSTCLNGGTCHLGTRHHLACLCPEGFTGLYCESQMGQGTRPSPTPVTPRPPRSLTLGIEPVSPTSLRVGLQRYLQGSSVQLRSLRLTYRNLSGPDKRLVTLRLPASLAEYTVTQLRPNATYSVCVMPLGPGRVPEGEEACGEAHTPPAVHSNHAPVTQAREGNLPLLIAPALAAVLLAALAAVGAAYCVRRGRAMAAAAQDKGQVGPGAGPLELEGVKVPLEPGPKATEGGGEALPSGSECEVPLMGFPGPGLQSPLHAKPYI
Chain of UniProt Q8TCY9 (Q8TCY9 whole entry, looked up): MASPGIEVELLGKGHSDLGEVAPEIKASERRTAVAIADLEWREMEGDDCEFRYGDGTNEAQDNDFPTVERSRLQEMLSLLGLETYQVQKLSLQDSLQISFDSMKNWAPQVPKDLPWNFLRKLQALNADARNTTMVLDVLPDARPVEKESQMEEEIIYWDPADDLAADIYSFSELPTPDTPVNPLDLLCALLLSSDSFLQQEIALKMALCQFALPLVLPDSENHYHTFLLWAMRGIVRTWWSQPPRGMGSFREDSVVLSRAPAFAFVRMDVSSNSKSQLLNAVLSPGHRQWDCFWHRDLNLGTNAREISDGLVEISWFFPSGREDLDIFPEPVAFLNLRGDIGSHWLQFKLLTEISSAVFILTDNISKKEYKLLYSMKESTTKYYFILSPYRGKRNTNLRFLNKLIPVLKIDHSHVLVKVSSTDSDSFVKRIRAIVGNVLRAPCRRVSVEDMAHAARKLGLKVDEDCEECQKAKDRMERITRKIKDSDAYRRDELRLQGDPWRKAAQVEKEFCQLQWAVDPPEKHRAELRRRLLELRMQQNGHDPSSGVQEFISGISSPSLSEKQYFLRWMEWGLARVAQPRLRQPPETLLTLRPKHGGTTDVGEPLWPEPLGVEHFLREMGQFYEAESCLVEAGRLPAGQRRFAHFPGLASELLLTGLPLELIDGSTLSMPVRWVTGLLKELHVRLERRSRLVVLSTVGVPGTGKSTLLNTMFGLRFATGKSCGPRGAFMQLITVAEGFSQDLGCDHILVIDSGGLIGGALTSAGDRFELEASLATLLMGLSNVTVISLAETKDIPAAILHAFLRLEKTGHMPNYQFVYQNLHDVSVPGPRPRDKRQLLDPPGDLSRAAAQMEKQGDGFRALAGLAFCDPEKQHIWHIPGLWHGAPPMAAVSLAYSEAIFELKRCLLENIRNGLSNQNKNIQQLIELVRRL
Chain of UniProt P42768 (P42768 whole entry, looked up): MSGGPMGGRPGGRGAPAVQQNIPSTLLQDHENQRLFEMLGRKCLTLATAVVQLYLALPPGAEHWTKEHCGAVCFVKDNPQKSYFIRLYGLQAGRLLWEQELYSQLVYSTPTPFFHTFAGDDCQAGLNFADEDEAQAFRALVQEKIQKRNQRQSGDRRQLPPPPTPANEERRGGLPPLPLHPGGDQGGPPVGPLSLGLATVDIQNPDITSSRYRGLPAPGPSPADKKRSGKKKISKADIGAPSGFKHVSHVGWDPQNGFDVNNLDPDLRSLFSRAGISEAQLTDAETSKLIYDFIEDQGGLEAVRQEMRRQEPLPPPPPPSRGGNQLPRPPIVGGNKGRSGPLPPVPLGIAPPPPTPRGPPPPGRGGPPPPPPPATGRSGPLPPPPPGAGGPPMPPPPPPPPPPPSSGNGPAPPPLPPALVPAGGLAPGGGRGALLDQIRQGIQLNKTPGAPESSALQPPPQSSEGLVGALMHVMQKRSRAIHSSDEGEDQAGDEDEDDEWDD

UNC13A (UniProt Q9UPW8): the log2 fold change was 0.114 in the assay with nilotinib; 0.046 in [1]; 0.165 in assay [2]; 0.064 with tipifarnib; -0.048 in [3]; -0.485 with vorinostat. Besides, the log2 fold change with silmitasertib is 0.078.

On to ZFYVE19 (UniProt Q96K21), for which the log2 fold change with nilotinib was 0.014; in assay [1] it was -0.001; with dasatinib, 0.007; in assay [2], 0.053; in [4] it was -0.041; with quisinostat it was -0.01. Besides, the log2 fold change with tipifarnib was 0.006; in [5] it was -0.003; in assay [6], 0.014; in assay [3] it was 0.003; in [7] it was 0.026; with vorinostat it was 0.105. The figures for the log2 fold change (with silmitasertib; in assay [8]; with entospletinib) were 0.002, 0.01 and -0.012, respectively.

As for VASN (UniProt Q6EMK4), the log2 fold change with dasatinib is 0.081; in [4] it was 0.027; in [3], -0.059; with vorinostat it was 0.233; with silmitasertib it was -0.263; with entospletinib, -0.027.

As to WAS (UniProt P42768), the log2 fold change with nilotinib is 0.636 (active); in assay [1] it was -0.102; with dasatinib, 0.095; in assay [2], 0.318; in assay [4], 0.129; with tipifarnib it was -0.064. Moreover, the log2 fold change was 0.025 in [3], -0.07 with vorinostat, 0.025 in the assay with silmitasertib and -0.055 in the assay with entospletinib.

In the case of URGCP (UniProt Q8TCY9), the log2 fold change with nilotinib was 0.028; in [1], 0.079; in the assay with dasatinib, -0.204; in assay [2], -0.04; in assay [4], -0.145; with tipifarnib, -0.008. Moreover, the log2 fold change in assay [7] was 0.

For the target ZSCAN21 (UniProt Q9Y5A6), the log2 fold change with entospletinib was -0.208.

In the case of WAC isoform 5 (UniProt Q9BTA9), the log2 fold change was -0.336 with dasatinib; 0.254 in [4]; -0.129 in [3]; -0.002 in the assay with vorinostat; 0.351 with silmitasertib.

Regarding ZMYND8 isoform 19 (UniProt Q9ULU4), the log2 fold change with nilotinib is -0.011; in assay [1], -0.056; in the assay with dasatinib, -0.019; in [2] it was 0.022; in assay [4] it was 0.036; with quisinostat it was -0.073. For the same target, the log2 fold change with tipifarnib was -0.025; in [5], -0.004; in assay [6] it was 0.009; in assay [3] it was 0.043; in [7], 0.059; with vorinostat, -0.224 (active). Besides, the log2 fold change was 0.029 with silmitasertib, 0.006 in assay [8] and -0.02 in the assay with entospletinib.

ZNF593 (UniProt O00488): the log2 fold change is 0.125 in the assay with dasatinib; -0.042 in assay [4]; 0.02 with quisinostat; 0.063 in [5]; 0.295 in [6]; 0.03 in [3]. The log2 fold change in assay [7] is -0.029; with vorinostat, 0.191; with silmitasertib, -0.001; in assay [8], 0.044; with entospletinib it was 0.027.

Consider USP8 (UniProt P40818), for which the log2 fold change with nilotinib is -0.014; in [1], -0.007; in the assay with dasatinib it was 0.005; in assay [2] it was 0.042; in assay [4], 0.024; in the assay with quisinostat it was -0.015. Also, the log2 fold change was -0.01 with tipifarnib; 0.016 in assay [5]; -0.016 in assay [6]; 0.026 in [3]; 0.012 in [7]; -0.324 (active) with vorinostat. Besides, the log2 fold change with silmitasertib is 0.013; in [8] it was 0.009; with entospletinib, 0.012.

With UNKL (UniProt E9PDK2), the log2 fold change with dasatinib is -0.216; in assay [4], 0.006; with quisinostat it was 0.015; in [5] it was 0.045; in [7], -0.336; in assay [8], 0.003. In addition, the log2 fold change with entospletinib is 0.108.

With ZSWIM8 isoform 4 (UniProt A7E2V4), the log2 fold change in the assay with nilotinib was -0.009; in [1], 0.129; with dasatinib, 0.085; in assay [2] it was 0.07; in [4], 0.042; in the assay with quisinostat, -0.051. Besides, the log2 fold change was -0.065 with tipifarnib; 0.067 in [5]; -0.112 in [3]; 0.079 in [7]; -0.07 with vorinostat; 0.081 with silmitasertib. Further, the results for the log2 fold change (in [8]; in the assay with entospletinib) were 0.071 and -0.018, respectively.
